Among the data in PubChem BioAssay are growth inhibition, inhibition and outcome values, retold here.

Each structure is given as a SMILES string. Unmarked numbers belong to inactive results. For some assays here: Measured potencies and affinities stand elsewhere. The source made the active and inactive calls. Unless noted, how the calls were made is not given here.

Usually inhibition stands for the relative decrease from the control value, in per cent.

A short description of experiment [1]: antimalarial activity against Dd2 strain (AID 2302;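 active means growth inhibition above 50% at the single 2 µM test dose, taken to imply half-maximal potency below 2 µM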;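 further: 0% = DMSO untreated growth and 100% = chloroquine plus artemisinin killed control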). The conditions noted are these: P. falciparum Dd2 in RBCs, LDH growth readout, 72 h; at 2 µM; hits give high values.
Experiment [2] is described as follows: HepG2 cytotoxicity, primary screen, cytotoxicity control for P. falciparum antimalarial project, cell-based, ATP luminescence (AID 2303;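 active means inhibition above 50%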;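 further: 0% = DMSO wells and 100% = digitonin-killed cells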). The conditions noted are these: HepG2 viability, 24-48 h, at 10 µM, hits give high values.
Experiment [3] deals with L-lactate dehydrogenase (Plasmodium falciparum (isolate CDC / Honduras)) (UniProt Q27743). The experiment is described as follows: PfLDH activity inhibition – cell lysate, 3D7 strain, counter-screen for P. falciparum growth inhibition project (AID 2304).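 Further: 0% = vehicle and 100% = reference inhibitor.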 Conditions: P. falciparum 3D7 crude extract, LDH APAD/NBT absorbance; at 2 µM; hits give high values. On the technique in general: The purpose of a counterscreen is to sort out artefacts and off-target activity.
Chain of L-lactate dehydrogenase (Plasmodium falciparum (isolate CDC / Honduras)) (Q27743 whole entry, looked up): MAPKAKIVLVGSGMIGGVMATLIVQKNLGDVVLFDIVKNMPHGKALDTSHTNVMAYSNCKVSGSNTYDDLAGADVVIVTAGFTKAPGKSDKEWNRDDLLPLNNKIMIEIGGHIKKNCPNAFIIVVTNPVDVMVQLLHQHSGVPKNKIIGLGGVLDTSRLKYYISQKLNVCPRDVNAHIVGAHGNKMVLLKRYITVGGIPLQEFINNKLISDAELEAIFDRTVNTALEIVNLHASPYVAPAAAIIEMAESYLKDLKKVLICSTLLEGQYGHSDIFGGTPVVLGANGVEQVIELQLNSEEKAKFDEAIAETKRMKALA

Experiment [4] in a line: inhibition of 3D7 malaria parasite growth – strain 3D7 (AID 2306).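 Further: 0% = DMSO wells and 100% = chloroquine plus artemisinin control wells.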 Conditions: P. falciparum 3D7 erythrocytic growth, LDH absorbance, 72 h; at 2 µM; hits give high values.
In experiment [5] the target is Calcium-dependent protein kinase 1 (Plasmodium falciparum (isolate 3D7)) (UniProt P62344). The experiment in a line: PfCDPK1 kinase inhibitors, biochemical, TCAMS library (AID 1159585; cut-off not given, nearly all actives have IC50 up to about 0.98 µM;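 further: inhibitors leave more ATP so luminescence rises with inhibition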). Conditions: recombinant PfCDPK1, Kinase-Glo ATP depletion luminescence. (In general: Kinase-Glo measures the ATP left after a reaction by luminescence.)
Chain of Calcium-dependent protein kinase 1 (Plasmodium falciparum (isolate 3D7)) (P62344 whole entry, looked up): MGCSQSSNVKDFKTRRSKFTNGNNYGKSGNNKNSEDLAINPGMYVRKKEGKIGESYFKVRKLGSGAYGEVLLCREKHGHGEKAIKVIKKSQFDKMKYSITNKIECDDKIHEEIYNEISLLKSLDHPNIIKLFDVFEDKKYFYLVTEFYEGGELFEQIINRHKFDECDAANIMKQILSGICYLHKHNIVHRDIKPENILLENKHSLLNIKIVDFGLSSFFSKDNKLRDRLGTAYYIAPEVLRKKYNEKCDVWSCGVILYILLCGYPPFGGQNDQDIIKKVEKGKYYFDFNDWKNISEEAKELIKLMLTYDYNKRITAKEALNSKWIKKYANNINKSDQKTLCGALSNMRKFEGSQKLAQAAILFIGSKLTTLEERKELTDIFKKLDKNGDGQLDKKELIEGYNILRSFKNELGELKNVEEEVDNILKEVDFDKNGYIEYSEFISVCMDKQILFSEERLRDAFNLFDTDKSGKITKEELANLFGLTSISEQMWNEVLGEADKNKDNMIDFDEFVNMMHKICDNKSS
Experiment [6] deals with Plasmodium falciparum protein kinase 6 (PK6, PF3D7_1337100) (UniProt Q8IDW1). The experiment in a line: PfPK6 kinase inhibitors, biochemical, TCAMS library (AID 1159586). Conditions: recombinant PfPK6, Kinase-Glo ATP depletion luminescence.
Chain of Plasmodium falciparum protein kinase 6 (PK6, PF3D7_1337100) (Q8IDW1 1-305): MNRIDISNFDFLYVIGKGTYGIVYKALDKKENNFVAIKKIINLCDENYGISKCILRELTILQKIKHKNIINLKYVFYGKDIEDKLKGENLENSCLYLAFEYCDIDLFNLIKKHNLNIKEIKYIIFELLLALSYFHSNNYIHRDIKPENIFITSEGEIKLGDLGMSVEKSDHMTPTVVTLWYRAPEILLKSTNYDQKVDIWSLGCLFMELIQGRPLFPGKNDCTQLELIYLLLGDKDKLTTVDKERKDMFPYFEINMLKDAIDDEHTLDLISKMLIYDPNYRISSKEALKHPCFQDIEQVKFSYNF
The target in experiment [7] is Protein kinase 7 (PK7), Plasmodium falciparum 3D7 (PF3D7_0213400) (UniProt Q7YTF7). The experiment is described as follows: inhibition of Plasmodium PK7 catalytic activity – biochemical, TCAMS antimalarial set, Kinase-Glo luminescence (AID 1159587). The conditions noted are these: recombinant PfPK7, Kinase-Glo ATP depletion luminescence.
Chain of Protein kinase 7 (PK7), Plasmodium falciparum 3D7 (PF3D7_0213400) (Q7YTF7 1-343): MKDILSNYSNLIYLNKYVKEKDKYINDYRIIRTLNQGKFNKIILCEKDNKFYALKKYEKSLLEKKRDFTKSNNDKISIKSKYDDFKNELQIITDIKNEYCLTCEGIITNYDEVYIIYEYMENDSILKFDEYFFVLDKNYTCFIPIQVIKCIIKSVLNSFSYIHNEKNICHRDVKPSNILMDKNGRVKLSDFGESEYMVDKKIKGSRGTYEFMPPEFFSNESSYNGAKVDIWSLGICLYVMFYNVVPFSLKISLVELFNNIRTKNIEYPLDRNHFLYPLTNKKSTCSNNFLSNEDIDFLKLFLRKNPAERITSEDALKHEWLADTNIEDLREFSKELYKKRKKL
Experiment [8] has as its target Calcium-dependent protein kinase 4 (Plasmodium falciparum (isolate 3D7)) (UniProt Q8IBS5). The experiment is described as follows: PfCDPK4 kinase inhibitors, biochemical, TCAMS library (AID 1159588; cut-off not given, nearly all actives have IC50 up to about 0.91 µM). Conditions: recombinant PfCDPK4, Kinase-Glo ATP depletion luminescence.

Chain of Calcium-dependent protein kinase 4 (Plasmodium falciparum (isolate 3D7)) (Q8IBS5 whole entry, looked up): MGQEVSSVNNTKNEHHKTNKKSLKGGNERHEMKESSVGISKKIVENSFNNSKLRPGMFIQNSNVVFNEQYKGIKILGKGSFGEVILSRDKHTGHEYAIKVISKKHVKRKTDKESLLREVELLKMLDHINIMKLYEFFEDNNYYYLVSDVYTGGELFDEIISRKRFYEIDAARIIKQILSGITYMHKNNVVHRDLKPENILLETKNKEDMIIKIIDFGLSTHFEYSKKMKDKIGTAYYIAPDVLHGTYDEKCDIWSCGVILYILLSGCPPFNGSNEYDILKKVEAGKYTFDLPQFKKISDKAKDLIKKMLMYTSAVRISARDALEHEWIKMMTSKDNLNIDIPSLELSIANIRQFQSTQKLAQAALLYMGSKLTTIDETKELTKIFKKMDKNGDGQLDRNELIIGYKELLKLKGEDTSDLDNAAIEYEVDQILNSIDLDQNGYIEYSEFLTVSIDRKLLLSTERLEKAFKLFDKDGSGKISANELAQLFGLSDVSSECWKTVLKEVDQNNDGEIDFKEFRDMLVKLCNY

As for `Cc1ccc(Nc2nc(N)c3ccccc3n2)cc1`, the growth inhibition in experiment [1] is 12%; in experiment [4] it was 94% (active). Further, the inhibition in experiment [2] is 9%; in experiment [3] it was 8%. In addition, the outcome in experiment [5], in experiment [6], in experiment [7] and in experiment [8] was inactive.

For the compound `O=C(Nc1ccc(OC2CCN(Cc3ccsc3)C2)c(Cl)c1)c1ccc2ncccc2c1` (configuration not stated), the results for the growth inhibition in experiment [1] and in experiment [4] were 10% and 88% (active), respectively. Also, the inhibition is 84% (active) in experiment [2] and -1% in experiment [3]. Moreover, the outcome in experiment [5], in experiment [6], in experiment [7] and in experiment [8] was inactive.

For the compound `COc1ccc2nc(C)cc(NN=Cc3cccc([N+](=O)[O-])c3)c2c1`, the results for the growth inhibition in experiment [1] and in experiment [4] were 97% (active) and 102% (active), respectively. The values for the inhibition in experiment [2] and in experiment [3] were 6% and 7%, respectively. Also, the result in experiment [5], in experiment [6], in experiment [7] and in experiment [8] was inactive.

In the case of `CN(CCN)Cc1ccc(-c2ccc(-c3nc4ccc(C(F)(F)F)cc4[nH]3)s2)cc1`, the growth inhibition in experiment [1] and in experiment [4] was 98% (active) each time. Besides, the results for the inhibition in experiment [2] and in experiment [3] were 37% and 2%, respectively. Moreover, the result in experiment [5], in experiment [6], in experiment [7] and in experiment [8] was inactive.

Take `O=C(Nc1ccc(S(=O)(=O)N2CCCCC2)cc1)c1cc(-c2cc(Cl)ccc2O)n[nH]1`: the growth inhibition in experiment [1] was 87% (active); in experiment [4], 97% (active). Moreover, the inhibition is 36% in experiment [2] and 0% in experiment [3]. Also, the result in experiment [5], in experiment [6], in experiment [7] and in experiment [8] was inactive.

`COc1cccc(C(=O)N2CCOC(CCN3CCC(c4ccccc4)CC3)(c3ccc(Cl)c(Cl)c3)C2)c1` (configuration not stated): the figures for the growth inhibition in experiment [1] and in experiment [4] were 63% (active) and 87% (active), respectively. In addition, the inhibition was 38% in experiment [2] and -2% in experiment [3]. Besides, the result in experiment [5], in experiment [6], in experiment [7] and in experiment [8] was inactive.

With `Cc1cc2c(cc1C(F)(F)F)N(C(=O)Nc1cc(OCCN(C)C)cc(C(F)(F)F)c1)CC2`, the growth inhibition in experiment [1] is 19%; in experiment [4] it was 101% (active). Besides, the results for the inhibition in experiment [2] and in experiment [3] were 16% and 0%, respectively. The result in experiment [5], in experiment [6], in experiment [7] and in experiment [8] was inactive.

Take `CCn1ccc2c3c(N)nc(N)nc3ccc21`: the growth inhibition in experiment [1] was 2%; in experiment [4], 99% (active). Moreover, the figures for the inhibition in experiment [2] and in experiment [3] were 61% (active) and 6%, respectively. Moreover, the result in experiment [5], in experiment [6], in experiment [7] and in experiment [8] was inactive.

`CCC[C@@H]([C@@H](CC1CCCCC1)C(=O)NC(C(=O)Nc1nccs1)C(CC)c1ccccc1)N(O)C=O` (some centres not stated): the figures for the growth inhibition in experiment [1] and in experiment [4] were 19% and 89% (active), respectively. Also, the figures for the inhibition in experiment [2] and in experiment [3] were 50% (active) and -4%, respectively. For the same compound, the result in experiment [5], in experiment [6], in experiment [7] and in experiment [8] was inactive.

`COc1ccc(C(=O)CCC(=O)N(Cc2ccc(-c3ccc(CNCCc4ccc(S(C)(=O)=O)cc4)cn3)cc2)C(C)CN(C)C)cc1F` (configuration not stated): the growth inhibition was 85% (active) in experiment [1] and 98% (active) in experiment [4]. The inhibition in experiment [2] is 13%; in experiment [3], -8%. The outcome in experiment [5], in experiment [6], in experiment [7] and in experiment [8] was inactive.

Consider `CCCCC1(c2ccc(F)cc2)NC(=O)N(CC(=O)c2cc(C)n(Cc3ccco3)c2C)C1=O` (configuration not stated), for which the growth inhibition in experiment [1] was 28%; in experiment [4], 82% (active). Further, the inhibition in experiment [2] was 6%; in experiment [3] it was -3%. In addition, the result in experiment [5], in experiment [6], in experiment [7] and in experiment [8] was inactive.

`CN1CCC(NCc2cccc(-c3ccc(S(=O)(=O)NCCN4CCCC4)s3)c2)CC1`: the growth inhibition was 1% in experiment [1] and 91% (active) in experiment [4]. For the same compound, the inhibition in experiment [2] was 10%; in experiment [3] it was -5%. Also, the outcome in experiment [5], in experiment [6], in experiment [7] and in experiment [8] was inactive.

Regarding `Cc1c(C(=O)[C@@H]2C[C@H]2CN2CCC(N3CCCC3)CC2)sc2ccccc12`, the growth inhibition in experiment [1] was 9%; in experiment [4], 94% (active). The values for the inhibition in experiment [2] and in experiment [3] were 16% and 0%, respectively. Also, the result in experiment [5], in experiment [6], in experiment [7] and in experiment [8] was inactive.

As to `COC(=O)c1ccc(CCC(C)NCC(O)c2cccc(C(F)(F)F)c2)cc1` (configuration not stated), the growth inhibition in experiment [1] and in experiment [4] was 99% (active) each time. The inhibition in experiment [2] is 16%; in experiment [3] it was -7%. In addition, the result in experiment [5], in experiment [6], in experiment [7] and in experiment [8] was inactive.

In the case of `CCOc1ccc2c(NN=Cc3ccccc3OC)cc(C)nc2c1`, the growth inhibition is 93% (active) in experiment [1] and 99% (active) in experiment [4]. The inhibition in experiment [2] was 11%; in experiment [3] it was 0%. Besides, the result in experiment [5], in experiment [6], in experiment [7] and in experiment [8] was inactive.

With `COc1ccccc1N1CCN(Cc2c(O)ccc3cc(Br)ccc23)CC1`, the growth inhibition in experiment [1] was 75% (active); in experiment [4], 89% (active). The inhibition was 8% in experiment [2] and 2% in experiment [3]. Besides, the result in experiment [5], in experiment [6], in experiment [7] and in experiment [8] was inactive.

`CN1CCC(Oc2ccc(NC(=O)c3ccc4c(=O)n(Cc5ccccc5)cnc4c3)cc2Cl)CC1`: the growth inhibition was 20% in experiment [1] and 95% (active) in experiment [4]. The inhibition was 23% in experiment [2] and 0% in experiment [3]. The result in experiment [5], in experiment [6], in experiment [7] and in experiment [8] was inactive.

In the case of `NC(=O)c1ccccc1OCC(=O)Nc1cccc(-c2cccc(-c3nc4ccccc4[nH]3)c2)c1`, the growth inhibition in experiment [1] is 46%; in experiment [4] it was 88% (active). Further, the inhibition in experiment [2] is 23%; in experiment [3], 3%. Moreover, the result in experiment [5], in experiment [6], in experiment [7] and in experiment [8] was inactive.

Take `CC(C)Nc1nc(NC2CCCCC2)nc(N2CCCCCCC2)n1`: the growth inhibition was 96% (active) in experiment [1] and 86% (active) in experiment [4]. Besides, the figures for the inhibition in experiment [2] and in experiment [3] were 13% and 2%, respectively. For the same compound, the outcome in experiment [5], in experiment [6], in experiment [7] and in experiment [8] was inactive.
